The source made the active and inactive calls.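 How the source made its calls: active means EC50 at or below 10 µM; inactive means EC50 above 10 µM.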
Experiment: FP signal increase by Cy5-IP20 peptide alone, dose response, artefact control for PKA-R1A complex activator project, biochemical, fluorescence polarization, 1536-well HTS (AID 504883)
Conditions: fluorescence polarization artifact counterscreen

Structure (SMILES) | EC50
CCCC(=O)Nc1ncnc2c1ncn2[C@@H]1O[C@@H]2COP(=O)(O)O[C@H]2[C@H]1OC(=O)CCC | > 114 µM (inactive)
Nc1nc2c(nc(Br)n2[C@@H]2O[C@@H]3COP(=O)(O)O[C@H]3[C@H]2O)c(=O)[nH]1 | > 114 µM (inactive)
Nc1ncnc2c1nc(Sc1ccc(Cl)cc1)n2[C@@H]1O[C@@H]2COP(=O)(O)O[C@H]2[C@H]1O | > 114 µM (inactive)
CCOP1(=O)OCC2OC(n3cnc4c(N)ncnc43)C(O)C2O1 (stereo unspecified) | > 114 µM (inactive)
Nc1ncnc2c1nc(Br)n2[C@@H]1O[C@@H]2COP(=O)(O)O[C@H]2[C@H]1O | > 114 µM (inactive)
CCCC(=O)Nc1ncnc2c1ncn2[C@@H]1O[C@@H]2OP(=O)(O)OC[C@H]2[C@H]1OC(=O)CCC | > 114 µM (inactive)

— PubChem BioAssay AID504883 (The Scripps Research Institute Molecular Screening Center, 2011)
